Hit rate of the full screen: of about 290,000 compounds, about 890 (0.31%) were called active. The sample holds actives, similar compounds and a random draw of the others, so the mix is not that of the screen. Rule as the data show it: active = inhibition mostly above about 52% (no sharp cut-off); inactive = mostly below about 76%.
Experiment: inhibitors of HIV fusion peptide binding, primary screen, biochemical, uHTS, fluorescence dequenching (AID 1986)
Conditions: cell-free peptide binding, 30 min, stronger effect = higher value
[1] = measured here: repeat confirmation average inhibition, at 18.6 µM

SMILES | inhibition (at 20 µM) | inhibition [1] [%]
C=C1N2CCC(CC2)C1(O)c1ccccc1C (configuration not stated) | 1.2% (inactive) | –
CC(=O)c1cccc(OCC(O)CN2CC=C(c3ccccc3)CC2)c1 (configuration not stated) | -1% (inactive) | –
CCN1/C(=C\C=C\C2=[N+](CC)c3ccccc3C2(C)C)C(C)(C)c2ccccc21 | 0.5% (inactive) | –
O=[N+]([O-])c1ccc2c(c1)C(c1ccccc1)=NCCN2 | 0.2% (inactive) | –
CC1CCC(N2CCN(C(=O)COc3ccccc3)CC2)CC1 (configuration not stated) | 2.3% (inactive) | –
CCN(CC)c1ccc(/C=C2/C(=O)NC(=O)N(Cc3ccco3)C2=O)cc1 | 84.2% (active) | –
Cc1cccc(N=Nc2ccc(N(C)C)cc2)c1 | -1.7% (inactive) | –
CNP(=O)(Oc1ccccc1)OC12CC3CC(CC(C3)C1)C2 (configuration not stated) | 1.8% (inactive) | –
O=C1NC(=O)N(c2ccccc2)C(=O)/C1=C/c1ccc([N+](=O)[O-])s1 | 64.8% (active) | –
CN1C(=O)C(=Cc2sc(=O)n(-c3ccccc3)c2N(C)C)C(=O)N(C)C1=O | 27.8% (inactive) | –
O=C1NC(=O)N(c2ccc(F)cc2)C(=O)/C1=C/c1ccc2c(c1)CCCN2Cc1ccccc1 | 56.3% (active) | –
CCOC(=O)c1c(/N=C/C2C(=O)NC(=S)NC2=O)sc(C)c1C | 30.3% (inactive) | –
CCOC(=O)c1nc2ccccc2c(=O)n1-c1ccc(C)cc1 | 0.5% (inactive) | –
O=c1[nH]c(O)c(N=Nc2ccc(SC(F)F)cc2)c(=O)[nH]1 | 3.1% (inactive) | –
COc1ccc(N2C(=O)NC(=O)/C(=C\c3ccc([N+](=O)[O-])s3)C2=O)cc1 | 56.4% (active) | –
COc1cccc(N2C(=O)NC(=O)/C(=C/c3ccc([N+](=O)[O-])s3)C2=O)c1 | 45.2% (inactive) | –
COc1ccc(N2C(=O)/C(=C/c3cccs3)C(=O)NC2=S)cc1 | 15.2% (inactive) | –
CC(Cc1ccccc1)[n+]1cc(/N=C(\N)[O-])on1 (configuration not stated) | -2% (inactive) | –
CCC(C)n1c(O)c(C=NCC2CCCO2)c(=O)[nH]c1=S (configuration not stated) | -0.8% (inactive) | –
O=c1c2ccccc2nc(Cc2ccccc2)n1-c1cccc(O)c1 | -1% (inactive) | –
COP(=O)(OC)C(Nc1ccccn1)c1ccccc1 (configuration not stated) | -0.3% (inactive) | –
O=C1NC(=O)N(Cc2ccccc2)C(=O)/C1=C\c1ccco1 | 65.1% (inactive) | 4.5
Cc1cc2c(C(C)C)c(O)c(O)c(C=O)c2c(O)c1-c1c(C)cc2c(C(C)C)c(O)c(O)c(C=O)c2c1O | 65.7% (active) | –

SMILES | inhibition (at 20 µM) | inhibition [1] [%]
CCCc1cc(=O)oc2cc(OCC(=O)N3C[C@H]4C[C@@H](C3)c3cccc(=O)n3C4)ccc12 | 3% (inactive) | –
Cn1cccc1/C=C1\C(=O)NC(=O)N(Cc2ccco2)C1=O | 30.6% (inactive) | –
O=C1NC(=O)N(Cc2ccccc2)C(=O)/C1=C\C=C\c1ccco1 | 84.6% (inactive) | 15.8
O=C1NC(=O)N(c2ccccc2)C(=O)/C1=C\c1ccc([N+](=O)[O-])s1 | 61.1% (inactive) | 6.1
O=C(C1CCCN(S(=O)(=O)c2cccc3nsnc23)C1)N1CCC2(CC1)OCCO2 (configuration not stated) | -1.1% (inactive) | –
CN1/C(=C\C=C\C2=[N+](C)c3ccc4ccccc4c3C2(C)C)C(C)(C)c2ccccc21 | 65.1% (active) | 90.9
CN1CCC(=O)N(CCN=[N+]=[N-])CC1 | 1.6% (inactive) | –
CN1C(=O)C(=Cc2sc(=O)n(-c3ccccc3)c2N2CCCCC2)C(=O)N(C)C1=O | 68.2% (active) | 87.3
CN1C(=O)NC(=O)/C(=C/c2ccc([N+](=O)[O-])o2)C1=O | 27.7% (inactive) | –
COc1ccc(CN2C(=O)NC(=O)/C(=C/c3ccoc3)C2=O)cc1 | 146% (inactive) | –
Cc1cc(Cl)ccc1C(=O)C1CCCN(Cc2ccon2)C1 (configuration not stated) | -1.3% (inactive) | –
CCc1ccc(N2C(=O)NC(=O)/C(=C\c3cccn3CCOc3ccc(C(C)C)cc3)C2=O)cc1 | 59.3% (inactive) | 1.8
O=C1NC(=O)N(Cc2ccco2)C(=O)/C1=C\c1cccn1CCOc1ccc(Cl)cc1 | 93.3% (inactive) | 0.8
O=c1cc(C(F)(F)F)c2cc3c4c(c2o1)CCCN4CCC3 | -0.6% (inactive) | –
CCN(CC)c1ccc(CN(C)CCc2ccc(OC)c(OC)c2)cc1 | 0.5% (inactive) | –
Cc1cc(C)cc(N2C(=O)NC(=O)/C(=C\C=C\c3ccco3)C2=O)c1 | 108% (inactive) | 13.9
COc1ccc(CN2C(=O)NC(=O)/C(=C/c3ccc([N+](=O)[O-])s3)C2=O)cc1 | 55.1% (inactive) | 18.5
Cn1cc(C=C2C(=O)NC(=O)NC2=O)c2ccccc21 | 160% (inactive) | –
COc1cc(CC2(CCc3ccncc3)C(=O)N(C)C(=O)N(C)C2=O)cc(OC)c1OC | 2.3% (inactive) | –
CC1=C2C3OC(=O)C(C)C3CC[C@@]2(C)C=CC1=O (some centres not stated) | -0.7% (inactive) | –
COc1ccc(CN2C(=O)NC(=O)/C(=C/c3ccc([N+](=O)[O-])o3)C2=O)cc1 | 85.6% (active) | –
CN1CCN(c2ccc([N+](=O)[O-])c(SCCO)c2)CC1 | -0.1% (inactive) | –
O=C(C(Cc1ccccc1)NS(=O)(=O)c1ccc(F)cc1)N1CCC2(CC1)OCCO2 (configuration not stated) | 3.1% (inactive) | –

SMILES | inhibition (at 20 µM) | inhibition [1] [%]
CNCCc1ccc(OC)c(OC)c1 | -0.5% (inactive) | –
O=C1NC(=O)N(Cc2ccco2)C(=O)/C1=C/C=C/c1ccco1 | 83.8% (active) | –
COc1cccc(CN2CC=C(c3ccc(F)cc3)CC2)c1 | 2.3% (inactive) | –
COc1ccc(/C=C2/C(=O)N(Cc3ccco3)C(=O)N(C(C)C)C2=O)cc1 | 9% (inactive) | –
CCOc1ccc(N2C(=O)/C(=C/c3ccco3)C(=O)NC2=S)cc1 | 31.9% (inactive) | –
O=C(N=Nc1c(O)[nH]c(=O)[nH]c1=O)C1COc2cc3ccccc3cc2O1 (configuration not stated) | 4.2% (inactive) | –
COc1cccc(C(=O)C2CCCN(C3CCOCC3)C2)c1 (configuration not stated) | 0.4% (inactive) | –
C=CCN1C(=O)/C(=C/c2cccs2)C(=O)NC1=S | 15.5% (inactive) | –
CCN(CC)c1ccc(/C=C2\C(=O)NC(=O)N(Cc3ccco3)C2=O)cc1 | 84.3% (active) | –
Cc1cc(C)nc(N2Cc3ccccc3C2=N)n1 | -3.6% (inactive) | –
COc1ccc(CN2C(=O)NC(=O)/C(=C\c3ccco3)C2=O)cc1 | 91.3% (active) | –
Cc1ccc(/C=C2/Sc3ccc(C(=O)N4CCC5(CC4)OCCO5)cc3NC2=O)cc1 | 54.6% (inactive) | 37.1
O=C(c1ccc(Cl)cc1)C12CN3CN(CN(C3)C1)C2 | 0% (inactive) | –
O=C(O)C1C2c3ccccc3C(c3ccccc32)C1C(=O)Nc1ccccc1 (configuration not stated) | 4.1% (inactive) | –
CCc1ccc(N2C(=O)NC(=O)/C(=C/c3cccn3CCOc3ccc(C)cc3)C2=O)cc1 | 73.7% (inactive) | 6.1
CCC(C)c1ccc(N2C(=O)NC(=O)/C(=C/c3cccn3CCOc3ccc(C)cc3)C2=O)cc1 (configuration not stated) | 65.8% (active) | 70.7
Cc1cccc(N2C(=O)NC(=O)/C(=C\C=C\c3ccco3)C2=O)c1 | 98.4% (active) | –
Cc1cc(/C=C2/C(=O)NC(=O)N(Cc3ccco3)C2=O)c(C)n1-c1ccccc1 | 92.7% (inactive) | 2.6
COc1ccc(/C=C2/C(=O)NC(=O)N(Cc3ccco3)C2=O)cc1 | 50.2% (active) | –
O=C1NC(=S)N(Cc2ccco2)C(=O)/C1=C\c1cccs1 | 67.5% (active) | –
Cc1cc(/C=C2\C(=O)NC(=O)N(c3ccc(Cl)cc3)C2=O)c(C)n1-c1sc2c(c1C#N)CCCC2 | 64.4% (inactive) | 9
CCOC(=O)c1sc(/N=C/c2c(O)n(-c3ccccc3)c(=O)[nH]c2=O)c(C#N)c1C | -1.7% (inactive) | –
